Consider 66 molecules from PubChem BioAssay AID2326 (National Center for Advancing Translational Sciences (NCATS), 2010).

The structures appear in SMILES notation. In all, about 270,000 compounds went through this assay and about 1,100 (0.41%) were called active. Where a call stands in place of a potency, no number is given. Roughly 3% stayed inconclusive and do not appear here. The call rests on the fitted dose curve. This excerpt belongs to a sample that is enriched for actives.
Potency means the concentration at half of the fitted maximal effect.

This test in a line: qHTS Assay for Inhibitors of Influenza NS1 Protein Function. Further: actives are rising curves; nearly all actives have a fitted effect of over 50% in size. The conditions noted are these: series mostly up to 46.1 µM. An excerpt:
NIH Chemical Genomics Center [NCGC]
NIH Molecular Libraries Probe Centers Network [MLPCN]
Assay Submitter (PI): Daniel Engel
Influenza is a world-wide public health problem and emerging forms of the virus have the potential to cause a pandemic of equal or greater magnitude to the outbreaks recorded in 1918, 1957 or 1968. Vaccine development is proceeding and there also exist two classes of anti-influenza compounds. However these therapeutic modalities are neither fully effective nor widely enough available to fulfill global needs. In addition their potential usefulness against newly emergent strains is not known. Efforts are needed to develop novel agents against influenza virus, including broad-spectrum agents. Identification of small molecules that inhibit NS1 function either directly or by interfering with specific cellular pathways may be a key to increasing our defense against the virus.
We have miniaturized and optimized a cell based assay in which NS1 from influenza A is expressed in the budding yeast S. cerevisiae. NS1 is a multi-functional protein that counters the host innate immune response and facilitates viral versus cellular gene expression. Expression of NS1 causes a pronounced slow growth phenotype in yeast due to its intrinsic molecular activities. Small molecules that suppress the slow growth phenotype can be identified by a straightforward growth recovery assay using optical density (OD) as the measurement. The same yeast strain not expressing NS1 was used as positive control in the yeast growth recovery assay.
The yeast S. cerevisiae control and NS1 expressing cells were kindly supplied by laboratory of Dr. Daniel Engel, University of Virginia. Yeast starter cultures were stored in single use aliquots at -80C.
1. Yeast culture medium per liter: 1.2 g Yeast Nitrogen Base (w/out amino acids and Ammonium Sulphate), 5.0g Ammonium Sulphate, 0.77g -URA DO (drop-out) Supplement, adjust pH to 6.0. Adjust to 2% glucose prior to inoculating with yeast.
2. Yeast assay medium: 1.2 g Yeast Nitrogen Base (w/out amino acids and Ammonium Sulphate), 5.0g Ammonium Sulphate, 0.77g -URA DO (drop-out) Supplement, adjust pH to 6.0. Adjust to 2% D-galactose prior to inoculating with yeast.
1. Inoculate 100 mls of yeast culture medium with 1 ml of frozen yeast aliquote. Incubate overnight at 30C, 250RPM.
2. Harvest overnight culture at 4000 RPM and wash pellet with 15 mls H2O 3x.
3. Re-suspend washed pellet in 10 mls of yeast assay medium.
4. Prepare a 1:100 dilution of re-suspended culture in yeast assay medium.
5. Dispense 3.5 ul per well of reagents in step 4 in columns 2-48 in a black clear bottom 1536 well plate.
6. Dispense 3.5 ul per well of yeast assay medium in column 1 only.
7. Transfer 23 nl of compound per well.
8. Dispense 3.5 ul per well of yeast assay medium in columns 1-48.
9. Read plate using Viewlux protocol for optical density 600 (OD600) using excitation filter 600nm.
As for `COc1cccc(-n2c(SCC(=O)NC3CCCCC3)nc3n[nH]c(C)c3c2=N)c1`, the Potency was 3.16 µM (active).
On to `O=C(NC(=S)N1CCCCC1c1cccnc1)c1ccccc1` (stereo unspecified), for which the Potency entry was “inactive”.
Turning to `Cc1ccc(O)c(CNc2nc3ccccc3[nH]2)c1`, the Potency entry is “inactive”.
For the molecule `Cc1ccc(CNC(=O)C(=O)c2cn(CC(=O)N3CCCC3)c3ccccc23)cc1`, the Potency entry is “inactive”.
Consider `O=C(O)CC(CC(=O)N1CCOCC1)c1ccccc1` (stereo unspecified), for which the Potency result is “inactive”.
As to `CSc1nccc(NC(=O)c2ccc(C(C)(C)C)cc2)n1`, the Potency result was “inactive”.
For the molecule `O=C(/C=C/c1ccco1)NC(=S)N1CCCCC1`, the Potency result is “inactive”.
Turning to `Cc1cccc(N2C(=O)N3[C@H](c4ccc(F)cc4)[C@@H]4C(=O)N(C5CCCCC5)C(=O)[C@@H]4[C@]3(Cc3ccccc3)C2=O)c1`, the Potency result was “inactive”.
The same measure for `O=C(Nc1ncc([N+](=O)[O-])s1)C1COc2ccccc2O1` (stereo unspecified): “inactive”; for `CCOC(=O)CC1COCCN1C(=O)c1cc(COc2ccc(F)c(F)c2)on1` (stereo unspecified): “inactive”; for `CC(C)(COC(=O)Nc1ccccc1)COC(=O)Nc1ccccc1`: “inactive”.
Turning to `COc1ccc(CC(=O)N/N=C/c2cc([N+](=O)[O-])cc(Br)c2O)cc1`, the Potency result is “inactive”.
To `COc1ccc(-n2nc(C(=O)NCC(=O)N3CCCCCC3)c3ccccc3c2=O)cc1Cl` belongs “inactive”; to `CCOC(=O)CC1(NC(=O)c2cc(COc3cncc(Cl)c3)on2)CCCCC1`, “inactive”; to `Cn1c(CC(=O)Nc2ccccc2)nnc1SCC(=O)c1ccccc1`, 11.2 µM (active).
On to `COc1ccc(C(=O)CSc2nnc(-c3ccco3)o2)cc1`, for which the Potency entry is “inactive”.
`CC(C(=O)O)N1C(=O)c2cccc3cccc1c23` (stereo unspecified): the Potency is 14.1 µM (active).
Regarding `CCS(=O)(=O)Nc1ccc(C(=O)NCCSc2ccccc2)cc1`, the Potency entry is “inactive”.
Turning to `CCC1CCCCN1CCCNC(=O)Cn1nc(-c2ccccc2)ccc1=O` (stereo unspecified), the Potency entry is “inactive”.
`O=C(Nc1nnc(C2CC2)s1)c1cc(Cl)sc1Cl`: the Potency result was “inactive”.
The same measure for `COc1ccc(NC(=O)CSc2nc3ccccc3c(=O)n2C)cc1`: “inactive”.
The same measure for `Cn1c(=O)c(=O)n(C)c2cc(S(=O)(=O)CCC(=O)N3CCCCC3)ccc21`: “inactive”.
Turning to `O=S(=O)(c1ccc(OCC(O)CN2CCN(c3ccccc3Cl)CC2)cc1)N1CCOCC1` (stereo unspecified), the Potency is 1.26 µM (active).
For `CC(=O)Oc1ccc(-c2cccc(C(=O)N3CCCCC3)c2)cc1`, the Potency entry is “inactive”.
For `COc1ccc(CNS(=O)(=O)c2ccc(NC(=O)N3CCCCC3)cc2)cc1`, the Potency entry is “inactive”.
For the molecule `C/C=C/C(=O)Nc1nnc(C(C)C)s1`, the Potency entry was “inactive”.
Regarding `C[C@@H](C(=O)Nc1ccc2ccccc2c1)[C@@H]1C[C@@]1(C)[C@@H](NC(=O)c1cccnc1)c1ccccc1`, the Potency is 12.6 µM (active).
Turning to `Cc1ccc(CSc2nc(-c3ccccc3)c(C#N)c(=O)[nH]2)cc1`, the Potency result is “inactive”.
`Cc1ccc(SCC(=O)c2sc(-c3ccccc3)nc2C)cc1`: the Potency result is “inactive”.
The same measure for `CCCCNC(=O)CCn1nc(-c2ccc(Cl)cc2)ccc1=O`: “inactive”.
Take `COC(=O)c1c(NC(=O)CCCC(=O)O)sc2c1CCCCC2`: the Potency entry is “inactive”.
As for `Cc1nc(-c2ccc(Cl)cc2)sc1C(=O)NN`, the Potency is 3.55 µM (active).
For the molecule `O=[N+]([O-])c1ccc(O)c(/C=N/Nc2ccccc2[N+](=O)[O-])c1`, the Potency result was “inactive”.
Turning to `CCC(NC(=O)c1cc(COc2ccc(F)c(F)c2)on1)c1ccncc1` (stereo unspecified), the Potency entry was “inactive”.
To `CSCc1nnc(NC(=O)c2ccc(S(=O)(=O)N3CCCCC3C)cc2)o1` (stereo unspecified) belongs “inactive”.
Regarding `CCOC(=O)C(Cc1ccc(N)cc1)N1C(=O)c2ccccc2C1=O` (stereo unspecified), the Potency entry was “inactive”.
To `CCN1CCN(c2nc(Nc3cc(OC)ccc3OC)nc(Nc3cc(OC)ccc3OC)n2)CC1` belongs “inactive”.
To `O=C(/C=C/c1ccc(Cl)c([N+](=O)[O-])c1)c1ccc(O)cc1` belongs “inactive”; to `CCc1ccc(S(=O)(=O)N/N=C\c2ccc([N+](=O)[O-])o2)cc1`, “inactive”; to `Cc1cc(=O)[nH]c(SCc2cc(Cl)ccc2OC(F)F)n1`, 3.16 µM (active).
`CCc1cccc(CC)c1NC(=S)NCc1ccc2[nH]c(C)cc2c1`: the Potency result is “inactive”.
Regarding `Cc1ccc(O)c(/C=N/NC(=O)COc2ccc3c(C)cc(=O)oc3c2)c1`, the Potency entry was “inactive”.
Take `CCCCNC(=O)N(O)C1N(/N=C/c2ccccc2O)C(=S)SC1(C)C` (stereo unspecified): the Potency result was “inactive”.
The same measure for `CC(=O)N1c2ccc(S(=O)(=O)N3CCCC(C(=O)Nc4cccc(F)c4)C3)cc2CC1C` (stereo unspecified): “inactive”.
On to `c1ccc(Nc2nc(N3CCOCC3)c3ccccc3n2)cc1`, for which the Potency result was “inactive”.
As to `O=C(COc1ccc(Cl)cc1Cl)N/N=C/c1ccccn1`, the Potency entry was “inactive”.
Regarding `Cc1ccc(NS(=O)(=O)c2ccc3c(c2)n(C)c(=O)c(=O)n3C)c(C)c1`, the Potency entry was “inactive”.
Consider `Cc1ccc(NC(=S)Nc2ccc(F)cc2)cc1`, for which the Potency entry was “inactive”.
The same measure for `COc1ccc(Nc2nc(Cl)nc(NCc3ccco3)n2)cc1`: “inactive”.
Consider `COc1ccc(CNC(=O)CCC(=O)Nc2nnc(C(C)C)s2)cc1`, for which the Potency entry was “inactive”.
In the case of `Cc1ccccc1C(=O)N1CCC(C(=O)Oc2ccc(C#N)cc2)CC1`, the Potency entry was “inactive”.
As for `CC(C)OC(=O)c1c(NC(=O)c2ccco2)sc2c1CCCC2`, the Potency entry was “inactive”.
With `O=c1c2cc(Br)ccc2nc(-c2cccc(Cl)c2)n1O`, the Potency result was “inactive”.
With `COc1ccc(CNC(=O)[C@H](Cc2c[nH]c3ccccc23)NC(C)=O)cc1OC`, the Potency result is “inactive”.
Regarding `CN(C)c1ccc(/C=C/C(=O)c2ccc(O)cc2)cc1[N+](=O)[O-]`, the Potency entry is “inactive”.
Take `Cc1nonc1NC(=O)c1oc2ccccc2c1C`: the Potency entry is “inactive”.
Take `C[C@@]12C(=O)N(c3cccc(Br)c3)C(=O)N1[C@H](c1ccc(Cl)cc1)[C@@H]1C(=O)N(C3CCCCC3)C(=O)[C@@H]12`: the Potency result was “inactive”.
For `O=C(O)CC(Cn1cnnn1)c1ccccc1` (stereo unspecified), the Potency was 8.91 µM (active).
For the molecule `COc1ccc(-n2c(C)cc(C(=O)CSc3nnc(-c4cccs4)o3)c2C)cc1`, the Potency was 11.2 µM (active).
For `CCCN1CCn2c3c(c4cc(Br)ccc42)CCCC31` (stereo unspecified), the Potency entry is “inactive”.
Take `O=C(/C=C/c1ccc([N+](=O)[O-])o1)NNC(=O)c1ccc(F)cc1`: the Potency result was “inactive”.
On to `O=c1[nH]c(N2CCOCC2)nc2ccccc12`, for which the Potency result was “inactive”.
For `COc1ccc(C(C(=O)NC2CCCCC2)N(C(=O)Cc2c[nH]c3ccccc23)c2ccccc2)cc1OC` (stereo unspecified), the Potency is 11.2 µM (active).
As for `Cc1ccc(C(=O)Nc2nnc(C3=COCCO3)o2)cc1C`, the Potency result is “inactive”.
On to `CCOC(=O)c1ccccc1N1C(=O)C2Sc3[nH]c(=O)sc3C(/C=C/c3ccccc3)C2C1=O` (stereo unspecified), for which the Potency result was “inactive”.
The same measure for `O=C(Nc1ccc(S(=O)(=O)N2CCCCCC2)cc1)c1c(F)cccc1F`: “inactive”.
